Bioassay records: PubChem BioAssay, several laboratories
An excerpt weighted towards active compounds, which were near 4.5% of everything screened.
Gli-Sufu block = blocks Gli-Sufu signaling in a luciferase reporter; Sufu-KO-LIGHT fibroblasts, Gli luciferase reporter luminescence; inhibition, % at 5 µM; 340,000 compounds, 0.74% hits;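 active = inhibition above about 55%, limit read from the data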;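 also: 0% = DMSO-treated cells and 100% = wells with medium but no cells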
aSyn UTR inh = MLPCN primary screen, SNCA 5' untranslated region. alpha-synuclein 5'UTR reporter, inhibitor activity. inhibition, % (tested at 7.5 µM). 300,000 compounds, 0.82% hits. AID 1813; in the data active = inhibition above about 60%;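 also: H4 neuroglioblastoma cells stably carrying SNCA 5'UTR luciferase fusion; 0% = DMSO wells and 100% = positive control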
CSC inhib = blocks cancer stem cells | cancer stem cell-like cells viability, luminescence | inhibition, % at 7.5 µM | 300,000 compounds, 1.1% hits | AID 2717; in the data active = inhibition above about 75%; tested in HMLE shEcad cells
Mdm2-MdmX inh = inhibitors of human Mdm2/MdmX interaction | SaOS-2 split-luciferase Mdm2/MdmX complementation, luminescence | inhibition, % at 8 µM | 330,000 compounds, 3% hits | O15151+Q00987;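 active = inhibition of at least 50% at 8 µM in the primary screen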
Target sequence (O15151 whole entry, looked up): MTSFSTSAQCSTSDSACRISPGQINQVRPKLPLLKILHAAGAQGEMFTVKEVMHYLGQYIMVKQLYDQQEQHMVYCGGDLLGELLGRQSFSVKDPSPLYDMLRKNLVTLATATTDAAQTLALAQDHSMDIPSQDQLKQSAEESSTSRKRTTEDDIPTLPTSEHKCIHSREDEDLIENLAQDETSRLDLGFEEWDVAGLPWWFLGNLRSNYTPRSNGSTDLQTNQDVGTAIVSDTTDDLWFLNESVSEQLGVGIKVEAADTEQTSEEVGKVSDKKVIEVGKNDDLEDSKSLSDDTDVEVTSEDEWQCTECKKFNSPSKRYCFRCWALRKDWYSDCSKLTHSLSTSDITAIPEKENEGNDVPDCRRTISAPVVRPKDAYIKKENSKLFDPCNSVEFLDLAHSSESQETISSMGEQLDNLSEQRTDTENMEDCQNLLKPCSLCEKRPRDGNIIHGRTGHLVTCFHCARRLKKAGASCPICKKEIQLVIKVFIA
Target sequence (Q00987 whole entry, looked up): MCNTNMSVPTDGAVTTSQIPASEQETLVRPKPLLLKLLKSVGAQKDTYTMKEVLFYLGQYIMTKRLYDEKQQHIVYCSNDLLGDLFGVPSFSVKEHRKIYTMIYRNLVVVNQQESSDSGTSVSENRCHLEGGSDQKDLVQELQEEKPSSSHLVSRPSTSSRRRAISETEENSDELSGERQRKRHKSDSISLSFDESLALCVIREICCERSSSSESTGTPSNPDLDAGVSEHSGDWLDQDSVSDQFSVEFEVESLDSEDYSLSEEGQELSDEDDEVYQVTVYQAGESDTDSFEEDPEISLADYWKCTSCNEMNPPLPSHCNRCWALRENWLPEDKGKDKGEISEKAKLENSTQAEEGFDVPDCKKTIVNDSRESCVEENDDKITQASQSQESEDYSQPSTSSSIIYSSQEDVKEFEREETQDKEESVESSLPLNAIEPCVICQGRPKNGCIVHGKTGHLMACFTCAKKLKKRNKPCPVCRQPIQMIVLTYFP
Jurkat NFkB inh = lowers PMA/ionomycin-induced NF-kB signal in Jurkat cells | 330,000 compounds, 0.53% hits | AID 435003 | PMA/ionomycin-induced NF-kB luciferase reporter, luminescence | inhibition, % at 4 µM; in the data active = inhibition above about 50%
697 NFkB inh = inhibitors of the PMA/ionomycin-induced NF-kB reporter in 697 B cells | 697 B-cell NF-kB luciferase reporter, 16 h | inhibition, % at 4 µM | 330,000 compounds, 0.33% hits | AID 435022; in the data active = inhibition above about 35%
Numbers without * were called inactive.

What do the screens show for `c1coc(CNc2nc(-c3cccs3)cs2)c1`?
Gli-Sufu block: -25; aSyn UTR inh: 107*; CSC inhib: 0; Mdm2-MdmX inh: -1; Jurkat NFkB inh: -2; 697 NFkB inh: 1

Results for CCCCC(=Nc1ccccc1OC)C1=C(O)CC(c2ccccc2)CC1=O (stereo not drawn) ?
Gli-Sufu block: -24; aSyn UTR inh: 11; CSC inhib: -10; Mdm2-MdmX inh: -21; Jurkat NFkB inh: 3; 697 NFkB inh: 18

What do the screens show for `COc1cc(OC)c(C(=O)OCC(=O)NCCC2=CCCCC2)cc1OC`?
Gli-Sufu block: -7; aSyn UTR inh: 6; CSC inhib: -12; Mdm2-MdmX inh: 11; Jurkat NFkB inh: 2; 697 NFkB inh: -31

Results for CCc1cc2c(=O)nc3n(c2s1)Cc1ccccc1/C3=C(/O)c1ccc(F)cc1 ?
aSyn UTR inh: 15; CSC inhib: 81*; Mdm2-MdmX inh: 49; Jurkat NFkB inh: 10; 697 NFkB inh: -37

How did COc1ccc(-c2nn(-c3ccccc3)cc2/C=N/NC(N)=S)cc1OC do in these assays?
Gli-Sufu block: 27; aSyn UTR inh: 90*; CSC inhib: 68

Results for Oc1ccccc1/C=N/NC(=S)NC1CC2C=CC1C2 (stereo not drawn) ?
Gli-Sufu block: -9; aSyn UTR inh: -25; CSC inhib: 54; Mdm2-MdmX inh: 14; Jurkat NFkB inh: -37; 697 NFkB inh: -135

Results for CCOc1ccc(NC(=O)CN(C)C(=O)c2c(-c3ccccc3Cl)noc2C)cc1OCC ?
Gli-Sufu block: -2; aSyn UTR inh: -7; CSC inhib: -15; Mdm2-MdmX inh: 2; Jurkat NFkB inh: -4; 697 NFkB inh: -11

How did O=C(COc1ccc([N+](=O)[O-])cc1)Nc1nnc(-c2cccnc2)s1 do in these assays?
Gli-Sufu block: 10; aSyn UTR inh: -5; CSC inhib: -16; Mdm2-MdmX inh: -7; Jurkat NFkB inh: 5; 697 NFkB inh: 19

What do the screens show for `O=C1CN(c2nc(-c3cccnc3)nc3scc(-c4ccccc4)c23)CCN1`?
Gli-Sufu block: 32; aSyn UTR inh: -90; CSC inhib: -25; Mdm2-MdmX inh: 2; Jurkat NFkB inh: -5; 697 NFkB inh: -12

How did Cc1ccc2[nH]c3c(N4CCOCC4)ncnc3c2c1 do in these assays?
Gli-Sufu block: 19; aSyn UTR inh: -72; CSC inhib: -26; Mdm2-MdmX inh: -45; Jurkat NFkB inh: -1; 697 NFkB inh: -11

What do the screens show for `COc1ccc(COc2cc(-c3cccc(OC)c3)nc3ccc(NC(=O)c4ccc(C)cc4)cc23)cc1`?
Gli-Sufu block: 12; aSyn UTR inh: 2; CSC inhib: 69; Mdm2-MdmX inh: 29; Jurkat NFkB inh: -31; 697 NFkB inh: 23

What do the screens show for `O=C(NC(c1ccc(Cl)cc1)c1c(O)ccc2ccccc12)c1ccccc1` (stereo not drawn)?
Gli-Sufu block: -3; CSC inhib: 107*

How did O=[N+]([O-])c1ccc(N/N=C/c2ccc[nH]2)cc1 do in these assays?
Gli-Sufu block: 29; CSC inhib: 88*

How did C=C(C(=O)c1ccccc1)C(C)C(=C)C(=O)c1ccccc1 do in these assays?
Gli-Sufu block: 32; aSyn UTR inh: -149; CSC inhib: 82*

What do the screens show for `CC(=O)Nc1ccc(NC(=O)c2sc3nc4n(c(=O)c3c2C)CCCCC4)cc1`?
Gli-Sufu block: 9; aSyn UTR inh: 76*; CSC inhib: -2; Mdm2-MdmX inh: -9; Jurkat NFkB inh: 0; 697 NFkB inh: 16

What do the screens show for `COc1ccc(-c2nc(CCl)cs2)cc1`?
Gli-Sufu block: -16; aSyn UTR inh: -142; CSC inhib: 3; Mdm2-MdmX inh: -17; Jurkat NFkB inh: -28; 697 NFkB inh: -44

Results for CC(C)(C)c1cc(CCC(=O)NNC(=S)NC(=O)c2ccccc2)cc(C(C)(C)C)c1O ?
Gli-Sufu block: 59*; aSyn UTR inh: 66*; CSC inhib: 43; Mdm2-MdmX inh: 48; Jurkat NFkB inh: -1; 697 NFkB inh: -28

How did C/C=C/c1cc(CN2CCN(c3ccc(OC)cc3)CC2)c(O)c(OC)c1 do in these assays?
Gli-Sufu block: 21; aSyn UTR inh: 29; CSC inhib: 3; Mdm2-MdmX inh: 17; Jurkat NFkB inh: 6; 697 NFkB inh: -5

What do the screens show for `COc1ccc(-c2cc3c(nn2)-c2ccccc2C3=O)cc1`?
Gli-Sufu block: -1; aSyn UTR inh: 98*; CSC inhib: 30; Mdm2-MdmX inh: -65; Jurkat NFkB inh: 18; 697 NFkB inh: -86

How did Cc1cc(OCCN2CCOCC2)ccc1Cl do in these assays?
Gli-Sufu block: -25; aSyn UTR inh: -76; CSC inhib: 6; Mdm2-MdmX inh: -4; Jurkat NFkB inh: -16; 697 NFkB inh: -17

What do the screens show for `Cc1cc(C)cc(NS(=O)(=O)c2ccc(NC(=S)NC(=O)c3cccs3)cc2)c1`?
Gli-Sufu block: 3; aSyn UTR inh: -10; CSC inhib: 50; Mdm2-MdmX inh: 10; Jurkat NFkB inh: 11; 697 NFkB inh: -22

What do the screens show for `CCOc1ccc(C(=O)Cc2ccccc2)cc1`?
Gli-Sufu block: -28

Results for COc1ccc(O)c(/C=N/NC(=S)Nc2cccc(S(=O)(=O)N(C)C)c2)c1 ?
Gli-Sufu block: 4; aSyn UTR inh: 74*; CSC inhib: 97*

Results for Cc1ccccc1N=C(NOCc1ccc(Cl)cc1Cl)c1nonc1N ?
Gli-Sufu block: 11; aSyn UTR inh: 1; CSC inhib: 98*; Mdm2-MdmX inh: 49; Jurkat NFkB inh: 23; 697 NFkB inh: 6

How did COc1ccc(-n2nnnc2SCC(=O)Nc2ccc3c(c2)OCCO3)cc1OC do in these assays?
Gli-Sufu block: -17; aSyn UTR inh: 33; CSC inhib: -2; Mdm2-MdmX inh: 17; Jurkat NFkB inh: 10; 697 NFkB inh: 12

Results for COc1ccc(/C=C/C(=O)c2ccncc2)c2ccccc12 ?
Gli-Sufu block: 1; aSyn UTR inh: -28; CSC inhib: 176*; Mdm2-MdmX inh: 35; Jurkat NFkB inh: 19; 697 NFkB inh: -5

What do the screens show for `CN(CCCNC(=O)c1cc2c(Cl)nc3ccccc3c2s1)Cc1ccccc1`?
Gli-Sufu block: 33; aSyn UTR inh: 3; CSC inhib: 38; Mdm2-MdmX inh: 23; Jurkat NFkB inh: 3; 697 NFkB inh: -5

How did CCN(CC)c1nc(SCCOC(=O)Nc2ccccc2)nc(N(CC)CC)n1 do in these assays?
Gli-Sufu block: -13; aSyn UTR inh: 10; CSC inhib: 81*; Mdm2-MdmX inh: 18; Jurkat NFkB inh: -29; 697 NFkB inh: -31

Results for O=C(Nc1nc(-c2cc(Cl)sc2Cl)cs1)c1cccs1 ?
Gli-Sufu block: 5; aSyn UTR inh: -158; CSC inhib: 112*; Mdm2-MdmX inh: 23; Jurkat NFkB inh: -19; 697 NFkB inh: -28
